From PubChem BioAssay AID1159580 (chemical genetic matrix, 2015)
Values joined by “and” are separate entries in the source; they are usually repeats but may differ in a detail not shown here. Equal values may be shown once. Hit rate of the full screen: of about 5,500 compounds, about 2,000 (36%) were called active. Another 18% or so got no clear call; they are omitted. Cut-off read from the data, not from the text of the source: active = normalized growth mostly below about 0.91 (no sharp cut-off); inconclusive = no clear call, values can overlap the other calls; inactive = mostly above about 0.92. The list shows a part of the results.

Test: chemical genetic growth profiling, strain panel (AID 1159580);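 note: tested at 20 µM; growth read once vehicle control cultures reached saturation at 30 °C; 1 = growth at the plate median or of vehicle wells; lower values mean less growth of the strain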
Details: S. cerevisiae deletion strains, growth OD

Measured: normalized growth

O=C1CC2OCC=C3CN4CC[C@]56c7ccccc7N1C5[C@H]2[C@H]3CC46 (some centres not stated)
inactive: locus YAL013W, strain DEP1, stronger effect = lower value 1 | locus YAL021C, strain ccr4, stronger effect = lower value 1.03 | locus YAL026C, strain drs2, stronger effect = lower value 1.03 | locus YAL030W, strain snc1, stronger effect = lower value 1.01 | locus YBL061C, strain skt5, stronger effect = lower value 1.01 | locus YBR009C, strain hhf1, stronger effect = lower value 1.02 | locus YBR021W, strain FUR4, stronger effect = lower value 1.01 | locus YBR023C, strain chs3, stronger effect = lower value 1.03 | locus YBR171W, strain sec66, stronger effect = lower value 1.03 | locus YBR229C, strain ROT2, stronger effect = lower value 1 | locus YBR231C, strain swc5, stronger effect = lower value 1.02 | locus YBR279W, strain paf1, stronger effect = lower value 1.03 | locus YCL011C, strain gbp2, stronger effect = lower value 1.03 | locus YCL016C, strain dcc1, stronger effect = lower value 1.03 | locus YCL029C, strain bik1, stronger effect = lower value 1 | locus YCL061C, strain MRC1, stronger effect = lower value 1.02 | locus YCL069W, strain vba3, stronger effect = lower value 1.02 | locus YCR088W, strain abp1, stronger effect = lower value 1.03 | locus YDL005C, strain med2, stronger effect = lower value 1.03 | locus YDL035C, strain GPR1, stronger effect = lower value 1.01 | locus YDL040C, strain nat1, stronger effect = lower value 1.03 | locus YDL074C, strain BRE1, stronger effect = lower value 1.02 | locus YDL101C, strain DUN1, stronger effect = lower value 1.01 | locus YDL134C, strain PPH21, stronger effect = lower value 1.01 | locus YDL185W, strain tfp1, stronger effect = lower value 0.983 | locus YDL192W, strain arf1, stronger effect = lower value 1 | locus YDR001C, strain nth1, stronger effect = lower value 1.03 | locus YDR069C, strain doa4, stronger effect = lower value 1.02 | locus YDR101C, strain arx1, stronger effect = lower value 0.992 | locus YDR137W, strain rgp1, stronger effect = lower value 1.05 | locus YDR150W, strain NUM1, stronger effect = lower value 1.01 | locus YDR159W, strain sac3, stronger effect = lower value 1.01 | locus YDR162C, strain NBP2, stronger effect = lower value 1.01 | locus YDR195W, strain ref2 1.1 | locus YDR297W, strain sur2, stronger effect = lower value 1.02 | locus YDR318W, strain mcm21, stronger effect = lower value 0.999 | locus YDR334W, strain swr1, stronger effect = lower value 1.01 | locus YDR335W, strain msn5, stronger effect = lower value 1.03 | locus YDR388W, stronger effect = lower value 1 | locus YDR392W, strain spt3, stronger effect = lower value 1.03 | locus YDR502C, strain sam2, stronger effect = lower value 1 | locus YEL003W, strain gim4, stronger effect = lower value 1.02 | locus YEL037C, strain rad23, stronger effect = lower value 1.03 | locus YEL061C, strain CIN8 (second series), stronger effect = lower value 1.02 | locus YEL061C, strain CIN8, stronger effect = lower value 1.01 | locus YER015W, strain faa2, stronger effect = lower value 1.03 | locus YER016W, strain bim1, stronger effect = lower value 1.02 | locus YER110C, stronger effect = lower value 0.996 | locus YER111C, strain swi4, stronger effect = lower value 1 | locus YER155C, strain BEM2 (second series), stronger effect = lower value 1.04 | locus YER155C, strain BEM2, stronger effect = lower value 1.02 | locus YER167W, strain BCK2, stronger effect = lower value 1.01 | locus YFR010W, strain ubp6, stronger effect = lower value 1.02 | locus YGL078C, strain dbp3, stronger effect = lower value 0.99 | locus YGL086W, strain mad1, stronger effect = lower value 0.998 | locus YGL167C, strain pmr1, stronger effect = lower value 1.02 | locus YGL173C, strain kem1, stronger effect = lower value 1.02 | locus YGL227W, strain vid30, stronger effect = lower value 1.03 | locus YGL240W, strain doc1, stronger effect = lower value 1.01 | locus YGL248W, strain PDE1, stronger effect = lower value 1.01 | locus YGL253W, strain hxk2, stronger effect = lower value 1.01 | locus YGR078C, strain PAC10, stronger effect = lower value 1.01 | locus YGR135W, strain pre9, stronger effect = lower value 0.982 | locus YGR229C, strain SMI1, stronger effect = lower value 1.03 | locus YGR252W, strain gcn5, stronger effect = lower value 0.914 | locus YHR013C, strain ard1, stronger effect = lower value 1.01 | locus YHR027C, strain rpn1, stronger effect = lower value 1.03 | locus YHR030C, strain SLT2, stronger effect = lower value 1 and 0.976 | locus YHR079C, strain IRE1 (second series), stronger effect = lower value 0.997 | locus YHR079C, strain IRE1, stronger effect = lower value 0.864 | locus YHR094C, strain hxt1, stronger effect = lower value 0.995 | locus YHR129C, strain ARP1, stronger effect = lower value 1.03 | locus YHR142W, strain chs7, stronger effect = lower value 1.03 | locus YHR200W, strain rpn10, stronger effect = lower value 1 | locus YIL066C, strain RNR3, stronger effect = lower value 1.01 | locus YIL073C, strain SPO22, stronger effect = lower value 1.02 | locus YIL125W, strain kgd1, stronger effect = lower value 1 | locus YIR030C, strain dcg1, stronger effect = lower value 1 | locus YJL092W, strain hpr5, stronger effect = lower value 1.02 | locus YJL095W, strain BCK1 (second series), stronger effect = lower value 1.03 | locus YJL095W, strain BCK1, stronger effect = lower value 1 and 0.974 | locus YJL115W, strain asf1, stronger effect = lower value 1 | locus YJL129C, strain trk1, stronger effect = lower value 1.05 | locus YJL134W, strain LCB3, stronger effect = lower value 1.01 | locus YJL154C, strain vps35, stronger effect = lower value 1.01 | locus YJL164C, strain tpk1, stronger effect = lower value 1.03 | locus YJL166W, strain qcr8, stronger effect = lower value 1.02 | locus YJL168C, strain set2, stronger effect = lower value 1 | locus YJL187C, strain SWE1 (second series), stronger effect = lower value 1.01 | locus YJL187C, strain SWE1, stronger effect = lower value 1.03 | locus YJR043C, strain POL32, stronger effect = lower value 0.997 | locus YJR066W, strain TOR1, stronger effect = lower value 0.961
